Laboratory results taken from paper PMC7862700, “An all-to-all approach to the identification of sequence-specific readers for epigenetic DNA modifications on cytosine”.

Key:
Test in all cases: DAPPL (digital affinity profiling via proximity ligation, sequencing); 10 mM Tris-HCl pH 7.5, 50 mM NaCl, 1 mM DTT, 4% glycerol, room temperature, 30 min; GST-TFs on glutathione beads, 16-mer random dsDNA library, 0.1% formaldehyde crosslink after washing; high values mean tight binding
Settings in all cases: protein: recombinant; tags: N-terminal GST; dsDNA, one strand shown
[1] = molecular target: T1, FLI1 (Homo sapiens, UniProt Q01543 1-452)
T1 sequence: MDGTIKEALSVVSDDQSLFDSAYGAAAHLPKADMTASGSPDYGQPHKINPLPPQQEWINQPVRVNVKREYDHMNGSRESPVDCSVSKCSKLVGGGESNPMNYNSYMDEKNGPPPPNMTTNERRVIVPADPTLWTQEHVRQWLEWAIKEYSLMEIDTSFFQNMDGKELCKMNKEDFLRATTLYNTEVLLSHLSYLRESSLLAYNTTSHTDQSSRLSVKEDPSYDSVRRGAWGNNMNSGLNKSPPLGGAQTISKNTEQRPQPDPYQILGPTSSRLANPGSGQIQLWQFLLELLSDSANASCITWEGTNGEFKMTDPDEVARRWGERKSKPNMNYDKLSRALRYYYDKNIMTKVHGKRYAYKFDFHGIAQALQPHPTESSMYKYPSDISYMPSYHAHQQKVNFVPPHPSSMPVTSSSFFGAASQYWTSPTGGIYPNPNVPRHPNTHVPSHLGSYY
In short: (§1)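 After expression in yeast as GST fusions, human transcription factors were bound to glutathione beads, DNA-barcoded and mixed with a tag-only sample. The pools were incubated with 200 nmole of a 16-mer random double-stranded DNA library in Tris/NaCl/DTT/glycerol buffer (30 min, room temperature), washed and crosslinked with 0.1% formaldehyde. Proximity ligation with BsaI/T4 ligase ran for 1 h at 37 °C, before PCR amplification and sequencing on an Illumina NextSeq500. Binding signal is a hexamer's read frequency for a factor divided by its frequency for the tag-only sample.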

[2] = molecular target: T2, ELK1 (Homo sapiens, UniProt P19419 1-428)
T2 sequence: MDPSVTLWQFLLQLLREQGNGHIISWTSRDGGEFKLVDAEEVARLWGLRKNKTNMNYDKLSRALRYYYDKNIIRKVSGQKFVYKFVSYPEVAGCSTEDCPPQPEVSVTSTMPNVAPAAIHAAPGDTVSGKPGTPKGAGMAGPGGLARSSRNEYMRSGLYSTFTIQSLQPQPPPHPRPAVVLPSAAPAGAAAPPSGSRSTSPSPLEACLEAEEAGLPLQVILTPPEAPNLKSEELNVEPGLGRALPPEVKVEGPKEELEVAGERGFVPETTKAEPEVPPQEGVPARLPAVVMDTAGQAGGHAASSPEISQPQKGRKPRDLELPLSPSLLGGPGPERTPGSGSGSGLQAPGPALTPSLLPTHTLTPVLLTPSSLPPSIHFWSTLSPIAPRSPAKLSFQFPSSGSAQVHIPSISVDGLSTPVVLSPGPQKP
In short: as §1

[3] = molecular target: T3, GABPA (Homo sapiens, UniProt Q06546 1-454)
T3 sequence: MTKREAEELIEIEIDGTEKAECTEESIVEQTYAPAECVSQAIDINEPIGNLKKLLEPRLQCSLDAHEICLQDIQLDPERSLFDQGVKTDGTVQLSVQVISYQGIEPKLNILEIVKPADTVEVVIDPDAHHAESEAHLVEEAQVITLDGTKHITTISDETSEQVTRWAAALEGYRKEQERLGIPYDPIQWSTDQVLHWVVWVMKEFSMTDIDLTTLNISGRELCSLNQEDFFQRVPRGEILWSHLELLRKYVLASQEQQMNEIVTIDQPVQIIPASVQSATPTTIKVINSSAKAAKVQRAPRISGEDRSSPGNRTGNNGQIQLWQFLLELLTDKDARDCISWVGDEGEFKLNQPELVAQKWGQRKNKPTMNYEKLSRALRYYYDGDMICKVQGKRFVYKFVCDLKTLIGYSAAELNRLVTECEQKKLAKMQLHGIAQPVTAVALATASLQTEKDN
In short: as §1

[4] = molecular target: T4, ERG (Homo sapiens, UniProt P11308 1-479)
T4 sequence: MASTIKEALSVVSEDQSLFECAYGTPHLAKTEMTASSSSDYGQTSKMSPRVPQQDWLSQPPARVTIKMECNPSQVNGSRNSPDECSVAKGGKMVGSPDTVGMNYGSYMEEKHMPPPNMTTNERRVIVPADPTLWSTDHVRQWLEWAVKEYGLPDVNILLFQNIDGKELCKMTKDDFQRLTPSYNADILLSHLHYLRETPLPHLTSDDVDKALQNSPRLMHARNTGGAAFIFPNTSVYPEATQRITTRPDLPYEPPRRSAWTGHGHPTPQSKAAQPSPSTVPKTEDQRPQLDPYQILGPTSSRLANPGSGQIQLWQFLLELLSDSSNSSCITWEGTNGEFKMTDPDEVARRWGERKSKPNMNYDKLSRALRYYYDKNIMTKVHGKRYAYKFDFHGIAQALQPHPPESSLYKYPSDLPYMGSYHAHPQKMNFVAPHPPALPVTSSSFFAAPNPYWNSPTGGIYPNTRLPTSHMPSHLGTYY
In short: as §1

[5] = molecular target: ELF1 (Homo sapiens, UniProt P32519 1-619)
ELF1, sequence (P32519 whole entry): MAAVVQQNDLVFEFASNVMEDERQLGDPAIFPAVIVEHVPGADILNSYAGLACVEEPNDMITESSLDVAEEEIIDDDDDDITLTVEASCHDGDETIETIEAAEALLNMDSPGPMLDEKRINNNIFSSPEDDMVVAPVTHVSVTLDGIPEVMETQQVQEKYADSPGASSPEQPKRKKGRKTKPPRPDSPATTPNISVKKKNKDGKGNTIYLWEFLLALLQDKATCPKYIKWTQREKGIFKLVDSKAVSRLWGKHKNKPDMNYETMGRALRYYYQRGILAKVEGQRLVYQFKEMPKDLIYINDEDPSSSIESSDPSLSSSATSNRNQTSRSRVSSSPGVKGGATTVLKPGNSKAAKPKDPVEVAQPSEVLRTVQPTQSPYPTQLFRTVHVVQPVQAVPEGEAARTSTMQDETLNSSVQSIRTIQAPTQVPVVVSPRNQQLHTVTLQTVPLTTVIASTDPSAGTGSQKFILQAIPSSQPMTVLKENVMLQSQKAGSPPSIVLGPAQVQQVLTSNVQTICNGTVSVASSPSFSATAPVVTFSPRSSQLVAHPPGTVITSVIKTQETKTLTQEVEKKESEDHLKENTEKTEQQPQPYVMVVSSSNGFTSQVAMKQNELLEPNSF
In short: as §1

[6] = molecular target: T5, EHF (Homo sapiens, UniProt Q9NZC4 1-300)
T5 sequence: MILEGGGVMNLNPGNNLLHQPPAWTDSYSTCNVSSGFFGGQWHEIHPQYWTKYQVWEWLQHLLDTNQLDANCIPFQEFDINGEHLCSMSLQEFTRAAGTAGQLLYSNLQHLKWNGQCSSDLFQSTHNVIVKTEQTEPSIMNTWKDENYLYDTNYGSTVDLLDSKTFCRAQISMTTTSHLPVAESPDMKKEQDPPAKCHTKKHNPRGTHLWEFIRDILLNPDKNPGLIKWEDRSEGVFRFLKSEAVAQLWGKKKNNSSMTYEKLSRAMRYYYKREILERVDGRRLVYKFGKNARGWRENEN
In short: as §1

[7] = molecular target: SPIB (Homo sapiens, UniProt Q01892 1-262)
SPIB, sequence (Q01892 whole entry): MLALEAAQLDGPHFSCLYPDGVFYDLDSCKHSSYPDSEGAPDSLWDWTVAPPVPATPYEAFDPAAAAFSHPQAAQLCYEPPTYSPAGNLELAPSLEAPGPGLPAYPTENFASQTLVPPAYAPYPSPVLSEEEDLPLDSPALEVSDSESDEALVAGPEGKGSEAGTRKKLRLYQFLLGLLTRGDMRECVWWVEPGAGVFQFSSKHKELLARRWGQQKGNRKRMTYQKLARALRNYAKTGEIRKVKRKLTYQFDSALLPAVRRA
In short: as §1

[8] = molecular target: T6, FEV (Homo sapiens, UniProt Q99581 1-238)
T6 sequence: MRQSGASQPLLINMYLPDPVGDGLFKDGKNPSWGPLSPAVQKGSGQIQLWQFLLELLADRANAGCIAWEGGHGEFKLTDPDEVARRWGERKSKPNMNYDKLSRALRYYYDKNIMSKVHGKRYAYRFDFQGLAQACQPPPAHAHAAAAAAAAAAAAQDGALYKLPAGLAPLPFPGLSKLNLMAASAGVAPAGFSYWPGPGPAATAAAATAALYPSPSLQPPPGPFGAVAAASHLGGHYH
In short: as §1

[9] = molecular target: ETV5 (Homo sapiens, UniProt P41161 1-510)
ETV5, sequence (P41161 whole entry): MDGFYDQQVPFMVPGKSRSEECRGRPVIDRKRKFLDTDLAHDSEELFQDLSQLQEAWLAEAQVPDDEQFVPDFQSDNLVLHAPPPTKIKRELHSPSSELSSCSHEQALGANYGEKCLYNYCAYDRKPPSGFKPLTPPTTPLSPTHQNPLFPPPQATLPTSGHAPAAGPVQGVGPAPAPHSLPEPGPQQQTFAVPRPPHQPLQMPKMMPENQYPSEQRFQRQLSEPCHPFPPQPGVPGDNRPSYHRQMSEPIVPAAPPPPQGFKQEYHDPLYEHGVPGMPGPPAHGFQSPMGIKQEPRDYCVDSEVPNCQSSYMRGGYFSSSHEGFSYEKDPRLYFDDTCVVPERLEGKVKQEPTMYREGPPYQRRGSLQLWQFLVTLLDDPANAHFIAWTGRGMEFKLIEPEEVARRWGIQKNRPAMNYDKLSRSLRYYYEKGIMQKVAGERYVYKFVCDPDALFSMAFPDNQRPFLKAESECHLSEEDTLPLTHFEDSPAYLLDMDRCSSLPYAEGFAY
In short: as §1

[10] = molecular target: T7, SPIC (Homo sapiens, UniProt Q8N5J4 1-248)
T7 sequence: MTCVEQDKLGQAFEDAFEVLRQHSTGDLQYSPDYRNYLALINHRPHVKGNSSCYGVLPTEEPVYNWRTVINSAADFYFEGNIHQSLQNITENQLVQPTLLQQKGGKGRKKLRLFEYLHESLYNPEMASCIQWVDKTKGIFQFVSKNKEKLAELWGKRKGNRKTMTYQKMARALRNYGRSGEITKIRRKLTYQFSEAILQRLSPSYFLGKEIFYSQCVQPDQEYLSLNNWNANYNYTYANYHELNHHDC
In short: as §1

[11] = molecular target: ELF4 (Homo sapiens, UniProt Q99607 1-663)
ELF4, sequence (Q99607 whole entry): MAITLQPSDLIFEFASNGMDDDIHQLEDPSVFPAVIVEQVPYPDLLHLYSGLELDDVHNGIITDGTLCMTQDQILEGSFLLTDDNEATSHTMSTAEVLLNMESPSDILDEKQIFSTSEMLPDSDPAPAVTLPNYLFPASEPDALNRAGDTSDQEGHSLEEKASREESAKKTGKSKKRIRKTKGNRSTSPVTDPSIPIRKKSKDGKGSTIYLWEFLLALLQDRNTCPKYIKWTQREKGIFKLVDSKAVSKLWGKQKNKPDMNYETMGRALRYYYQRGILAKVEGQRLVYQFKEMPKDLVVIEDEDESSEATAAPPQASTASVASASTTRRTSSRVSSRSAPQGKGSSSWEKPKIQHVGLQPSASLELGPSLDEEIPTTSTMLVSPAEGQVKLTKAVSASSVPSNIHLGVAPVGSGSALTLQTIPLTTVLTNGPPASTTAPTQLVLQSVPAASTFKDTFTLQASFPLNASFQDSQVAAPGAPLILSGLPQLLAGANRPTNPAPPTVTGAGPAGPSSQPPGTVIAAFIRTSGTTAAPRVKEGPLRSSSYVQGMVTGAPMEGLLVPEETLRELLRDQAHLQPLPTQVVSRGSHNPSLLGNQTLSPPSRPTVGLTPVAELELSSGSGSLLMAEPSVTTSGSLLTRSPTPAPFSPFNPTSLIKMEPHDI
In short: as §1

[12] = molecular target: T8, ERF (Homo sapiens, UniProt P50548 1-548)
T8 sequence: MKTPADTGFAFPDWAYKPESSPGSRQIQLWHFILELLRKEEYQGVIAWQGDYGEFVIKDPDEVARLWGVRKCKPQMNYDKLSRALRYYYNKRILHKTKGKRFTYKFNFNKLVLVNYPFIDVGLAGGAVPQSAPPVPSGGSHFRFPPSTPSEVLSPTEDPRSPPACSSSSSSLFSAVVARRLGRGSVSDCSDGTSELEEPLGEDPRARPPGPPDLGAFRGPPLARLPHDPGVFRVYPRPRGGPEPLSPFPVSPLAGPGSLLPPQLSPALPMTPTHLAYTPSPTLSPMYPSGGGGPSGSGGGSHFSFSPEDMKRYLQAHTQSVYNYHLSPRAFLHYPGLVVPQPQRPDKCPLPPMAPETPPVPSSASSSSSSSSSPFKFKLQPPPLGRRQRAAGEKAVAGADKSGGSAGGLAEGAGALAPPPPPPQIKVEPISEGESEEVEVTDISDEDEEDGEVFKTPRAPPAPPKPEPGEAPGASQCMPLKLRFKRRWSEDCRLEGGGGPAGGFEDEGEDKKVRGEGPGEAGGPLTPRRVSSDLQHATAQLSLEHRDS
In short: as §1

[13] = molecular target: T9, ETS2 (Homo sapiens, UniProt P15036 1-469)
T9 sequence: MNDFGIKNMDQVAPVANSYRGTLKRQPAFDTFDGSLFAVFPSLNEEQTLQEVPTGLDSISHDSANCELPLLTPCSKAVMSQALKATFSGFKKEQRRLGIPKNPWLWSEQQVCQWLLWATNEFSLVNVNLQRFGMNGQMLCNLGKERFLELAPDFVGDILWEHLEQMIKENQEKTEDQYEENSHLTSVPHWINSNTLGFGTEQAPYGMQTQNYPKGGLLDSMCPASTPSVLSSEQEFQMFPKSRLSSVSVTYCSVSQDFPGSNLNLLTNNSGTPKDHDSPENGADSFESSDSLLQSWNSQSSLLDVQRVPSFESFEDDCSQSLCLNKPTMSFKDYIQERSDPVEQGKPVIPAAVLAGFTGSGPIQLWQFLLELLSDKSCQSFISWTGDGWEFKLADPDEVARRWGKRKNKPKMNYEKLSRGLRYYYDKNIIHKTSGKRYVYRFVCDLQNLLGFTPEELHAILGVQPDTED
In short: as §1

[14] = molecular target: T10, SPDEF (Homo sapiens, UniProt O95238 1-335)
T10 sequence: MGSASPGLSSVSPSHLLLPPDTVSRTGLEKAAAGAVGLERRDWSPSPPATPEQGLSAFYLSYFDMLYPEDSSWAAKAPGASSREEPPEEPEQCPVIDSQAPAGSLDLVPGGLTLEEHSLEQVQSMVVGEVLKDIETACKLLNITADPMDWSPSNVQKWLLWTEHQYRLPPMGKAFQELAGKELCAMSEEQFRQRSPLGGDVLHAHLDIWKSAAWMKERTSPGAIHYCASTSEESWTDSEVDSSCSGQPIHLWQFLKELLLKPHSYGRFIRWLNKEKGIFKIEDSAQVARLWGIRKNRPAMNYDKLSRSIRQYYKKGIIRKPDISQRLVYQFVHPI
In short: as §1

[15] = molecular target: T11, ETV3 (Homo sapiens, UniProt P41162-2 1-143)
T11 sequence: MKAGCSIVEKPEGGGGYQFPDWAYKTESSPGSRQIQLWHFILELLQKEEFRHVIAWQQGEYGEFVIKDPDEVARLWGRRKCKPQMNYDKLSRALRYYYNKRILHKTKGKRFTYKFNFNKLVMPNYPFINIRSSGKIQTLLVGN
In short: as §1

[16] = molecular target: ETV6 (Homo sapiens, UniProt P41212 1-452)
ETV6, sequence (P41212 whole entry): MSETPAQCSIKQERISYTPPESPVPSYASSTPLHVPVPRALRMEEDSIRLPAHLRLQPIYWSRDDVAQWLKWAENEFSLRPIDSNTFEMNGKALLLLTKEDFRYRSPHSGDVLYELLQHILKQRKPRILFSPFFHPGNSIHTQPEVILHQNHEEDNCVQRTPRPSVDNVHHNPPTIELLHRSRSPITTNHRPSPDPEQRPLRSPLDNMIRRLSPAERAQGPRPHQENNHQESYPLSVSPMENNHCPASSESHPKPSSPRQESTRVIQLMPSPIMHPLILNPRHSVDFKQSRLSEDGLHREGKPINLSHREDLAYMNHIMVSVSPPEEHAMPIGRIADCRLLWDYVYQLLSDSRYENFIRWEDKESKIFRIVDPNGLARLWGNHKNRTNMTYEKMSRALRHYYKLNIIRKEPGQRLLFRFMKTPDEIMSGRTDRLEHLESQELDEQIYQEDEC
In short: as §1

AGCAAC was tested, and the binding signal [1] was 1 fold enrichment (6-mer frequency, TF over GST control), the binding signal [2] was 1.03 fold enrichment (6-mer frequency, TF over GST control) and the binding signal [3] was 1.06 fold enrichment (6-mer frequency, TF over GST control). For the same sequence, the binding signal [4] was 1.06 fold enrichment (6-mer frequency, TF over GST control), the binding signal [5] was 1.08 fold enrichment (6-mer frequency, TF over GST control) and the binding signal [6] was 1.15 fold enrichment (6-mer frequency, TF over GST control). The binding signal [7] was 1.08 fold enrichment (6-mer frequency, TF over GST control), the binding signal [8] was 1.08 fold enrichment (6-mer frequency, TF over GST control) and the binding signal [9] was 1.06 fold enrichment (6-mer frequency, TF over GST control). The binding signal [10] was 1.11 fold enrichment (6-mer frequency, TF over GST control), the binding signal [11] was 1.1 fold enrichment (6-mer frequency, TF over GST control) and the binding signal [12] was 1.11 fold enrichment (6-mer frequency, TF over GST control). The binding signal [13] was 1.11 fold enrichment (6-mer frequency, TF over GST control), the binding signal [14] was 1.08 fold enrichment (6-mer frequency, TF over GST control) and the binding signal [15] was 1.04 fold enrichment (6-mer frequency, TF over GST control). For the same sequence, the binding signal [16] was 1.06 fold enrichment (6-mer frequency, TF over GST control).
